Results as given in PubChem BioAssay (NCATS).
Results filed as inconclusive are left out. Entries that show only a call come without a potency. Values without a mark were called inactive. Active and inactive are the calls of the source. Calls come from the whole dose curve; as a rule, active = well fitted curve in the direction sought with a large enough effect; inconclusive = small, poorly fitted or top-dose-only effect, or another doubt; inactive = no such curve, though single readings can be large; an effect the other way counts as inactive or inconclusive. Numbered stars: 1 amine (or outer) side, 2 acyl side, 3 side chain; on linkers, the order of the positions; unused ones are H or OH. Square brackets hold non-standard residues; d marks the D form. Peptide text beside a SMILES is read from it. * marks the point of attachment. ξ: configuration not given here. X9 = CCC(C)(N*)C(=O)C1CC[C@@H](C(=O)N[C@@H](Cc2ccccc2)C(=O)NCC(=O)O)N1; X8 = O=C([C@@H]1CC(O)CN1[*:1])[*:2]; aIle = CC[C@@H](C)[C@H](N)C(=O)O; Thr(3ξ) = CC(O)[C@H](N)C(=O)O; ξIva = CCC(C)(N)C(=O)O; Aib = CC(C)(N)C(=O)O

Tests used:
[1] = biological target: Cellular tumor antigen p53 (Homo sapiens) (UniProt P04637); assay: Primary qHTS for small molecule compounds that upregulate eGFP-tagged delta133p53alpha (in N-terminal) cells. (AID 2060322); settings: NCI-H358 eGFP-delta133p53alpha fluorescence, 24 h; activation: stronger effect = higher value; note: nearly all actives have a fitted effect of over 75% in size; note: potency is the fitted concentration of half-maximal effect;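 for activation: cells pre-induced with doxycycline then dosed without doxycycline; series mostly up to about 56 µM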
Cellular tumor antigen p53 (Homo sapiens), sequence (P04637 whole entry, looked up): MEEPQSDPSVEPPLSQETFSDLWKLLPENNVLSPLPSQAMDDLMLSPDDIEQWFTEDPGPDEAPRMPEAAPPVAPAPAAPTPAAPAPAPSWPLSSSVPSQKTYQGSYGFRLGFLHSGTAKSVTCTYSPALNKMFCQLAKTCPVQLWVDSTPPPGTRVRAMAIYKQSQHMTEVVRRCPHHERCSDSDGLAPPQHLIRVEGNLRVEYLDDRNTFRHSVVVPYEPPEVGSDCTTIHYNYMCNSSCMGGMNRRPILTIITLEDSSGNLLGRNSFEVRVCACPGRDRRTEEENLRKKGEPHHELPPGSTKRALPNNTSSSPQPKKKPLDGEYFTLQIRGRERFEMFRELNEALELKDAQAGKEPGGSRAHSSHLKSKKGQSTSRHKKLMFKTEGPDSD
Outline: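 NCI-H358 cells pre-induced 24 h with 10 ng/ml doxycycline for eGFP-delta133p53alpha, plated dox-free and exposed 24 h at 37C to titrated compounds. Fixed, Hoechst-stained; gated GFP peak intensity by laser scanning cytometry, normalized to DMSO (0%) and 57.5 uM 5-azacytidine (100%).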

[2] = biological target: Aldehyde dehydrogenase, mitochondrial (Homo sapiens) (UniProt P05091); assay: qHTS for Inhibitors of the Aldehyde Dehydrogenase Family (ALDH2) Primary screen (AID 2061308); note: nearly all actives have a fitted effect of over 55% in size
[3] = biological target: Retinaldehyde dehydrogenase 3 (Homo sapiens) (UniProt P47895); assay: qHTS for Inhibitors of the Aldehyde Dehydrogenase Family (ALDH1A3) Primary screen (AID 2061315)

Row | Compound | activation [1] | Potency [2] | Potency [3] | activity change, negative = inhibition [2] | activity change, negative = inhibition [3] | Potency [1]
1 | Cc1cc2c(F)c(Oc3ncnn4cc(OCC(C)O)c(C)c34)ccc2[nH]1 (stereo unspecified) | -26.8% | inactive | inactive | – | – | –
2 | COc1cccc(C)c1C(=O)O[C@@H]1C[C@H](O[C@H]2[C@H](O)C[C@H](O[C@@H]3CCC[C@H]4[C@H]3C=C[C@@H]3CCCC/C=C/[C@H]5C=C(C(=O)O)[C@@H](C)C[C@@]56OC(=O)C(=C6O)OC(=O)[C@@]34C)O[C@@H]2C)O[C@H](C)[C@H]1O | -5.34% | inactive | inactive | – | – | –
3 | O=c1[nH]ccc2cc(OC3CCNCC3)ccc12 | -7.14% | inactive | inactive | – | – | –
4 | COc1cc(NC(=O)Nc2cccc(CNC(=O)O[C@H]3CCOC3)c2)ccc1-c1cnco1 | 7.14% | inactive | inactive | – | – | –
5 | CC1(C)C2CCC(CO[C@@H]3O[C@H](CO[C@@H]4OC[C@](O)(CO)[C@H]4O)[C@@H](O)[C@H](O)[C@H]3O)C1C2 (stereo partly specified) | -5.34% | inactive | inactive | – | – | –
6 | CC(C)=CCC[C@](C)(O)[C@H]1CC[C@]2(C)[C@@H]1[C@H](O)CC1[C@@]3(C)CC[C@H](O)C(C)(C)[C@@H]3[C@@H](O[C@@H]3O[C@H](CO)[C@@H](O)[C@H](O)[C@H]3O[C@@H]3O[C@H](CO)[C@@H](O)[C@H](O)[C@H]3O)C[C@]12C (stereo partly specified) | -11.6% | inactive | inactive | – | – | –
7 | CC[C@@H](C)[C@H](NC(=O)C(C)(C)NC(=O)[C@H](CCC(N)=O)NC(=O)C(C)(CC)NC(=O)[C@H](Cc1c[nH]c2ccccc12)NC(C)=O)C(=O)N[C@H](C(=O)NC(C)(C)C(=O)N[C@@H](CC(C)C)C(=O)NC(C)(C)C(=O)N1CCC[C@H]1C(=O)N[C@@H](CCC(N)=O)C(=O)NC(C)(C)C(=O)N1CC(O)C[C@H]1C(=O)NC(C)(CC)C(=O)C1CC[C@@H](C(=O)N[C@@H](Cc2ccccc2)C(=O)NCC(=O)O)N1)C(C)O (stereo partly specified) (Ac-W[ξIva]Q[Aib][aIle][Thr(3ξ)][Aib]L[Aib]PQ[Aib][X8]-X9) | 3.57% | – | – | -2.86% [at 11.2 µM] | 18.1% [at 11.2 µM] | –
8 | C[C@@H]1O[C@@H](O[C@@H]2[C@@H](O)[C@H](O[C@@H]3[C@@H](O)[C@@H](O)[C@H](O[C@H]4[C@H](OC(=O)[C@]56CCC(C)(C)C[C@H]5C5=CCC7[C@@]8(C)C[C@H](O)[C@H](O[C@@H]9O[C@@H](C)[C@H](O)[C@@H](O)[C@H]9O)[C@@](C)(CO)C8CC[C@@]7(C)[C@]5(C)C[C@H]6O)O[C@H](C)[C@H](O)[C@@H]4O)O[C@H]3C)OC[C@H]2O)[C@H](O)[C@H](O)[C@H]1O (stereo partly specified) | 19.6% | – | – | 0.778% [at 11.2 µM] | 5.2% [at 11.2 µM] | –
9 | C=C1C(=O)O[C@@H]2C/C(C)=C\C(=O)/C=C(\C)[C@@H](OC(=O)/C(C)=C\C)[C@H](O)[C@@H]12 | – | inactive | inactive | – | – | 5.88 µM (active)
10 | CN1CCN(Cc2ccc(-c3cnc4[nH]cc(-c5ccc6[nH]ccc6c5)c4c3)cc2)CC1 | – | inactive | inactive | – | – | 23.9 µM (active)
11 | CC1COC(Nc2ccc3ncnc(Nc4ccc(OCc5nccs5)c(Cl)c4)c3c2)=N1 (stereo unspecified) | 13.4% | inactive | inactive | – | – | –
12 | C=C1C(=O)O[C@@H]2/C=C(/C)CC3C=C(C[C@H](OC(=O)/C(C)=C\C)[C@@H]12)C(=O)O3 (stereo partly specified) | – | inactive | inactive | – | – | 11.7 µM (active)
13 | Cc1ccc(Cc2c(C)nc3nc(SCC(=O)NCCN4CCNCC4)nn3c2C)cc1 | -9.67% | inactive | inactive | – | – | –
14 | CC(C)NC[C@H](O)COc1ccc(CCOCC2CC2)cc1 | 1.67% | inactive | inactive | – | – | –
15 | O=C(O)CCc1c(C(=O)O)[nH]c2cc(Cl)cc(Cl)c12 | 3% | inactive | inactive | – | – | –
16 | CC(=O)O[C@@H]1[C@@H](CO)O[C@@](CO)(O[C@H]2O[C@H](COC(=O)/C=C/c3ccccc3)[C@@H](O)[C@H](O)[C@H]2O)[C@H]1O | 2.29% | inactive | inactive | – | – | –
17 | CC(=O)O[C@@H]1[C@@H](O)[C@H](O[C@H]2CC[C@]34C[C@]35CC[C@]3(C)[C@@H]([C@@]6(C)CC[C@@H](C(C)(C)O)O6)[C@@H](O)C[C@@]3(C)[C@@H]5C[C@H](O[C@@H]3O[C@H](CO)[C@@H](O)[C@H](O)[C@H]3O)[C@H]4C2(C)C)OC[C@H]1O | 15% | inactive | inactive | – | – | –
